Hits are enriched below; roughly 7.7% of the tested compounds scored in any of these assays.
FMDV antiviral – antivirals against foot and mouth disease virus. Potency, µM (titrated, usually from 57.9 µM), for inactives: at the top dose activity change, negative = inhibition, most hits filed as inhibitors. 410,000 compounds, 1.2% hits. FMDV antiviral cell-based qHTS; calls by dose curve; tested in HEK293T cells; also: read-out not given here; potency is read from the fitted curve at half-maximal effect; nearly all actives have a fitted effect of over 45% in size
HCMV inh – inhibitors of human cytomegalovirus | HFF cells, HCMV-luciferase reporter, 72 h; hits give low values | activity change, negative = inhibition, % at 57.5 µM | 410,000 compounds, 4.5% hits | AID 1259415; in the data active = activity change below about -60%; inconclusive = no clear call, values can overlap the other calls; inactive = above about -39%
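Two compound doses tested in HFFs infected with HCMV-luciferase, MOI 1 PFU/cell, 72 h at 37C. Lysate luminescence read with OneGlo; data normalized against buffer-only and 10uM Salinomycin inhibitor controls.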
Tb PYK inh – T. brucei pyruvate kinase inhibition; Q57TT1; TbPYK enzyme, Kinase-Glo Plus ATP luminescence, 45 min; Potency, µM (series often up to 76.8 µM), for inactives: at the top dose activity, negative = inhibition, usual class: inhibitors; 410,000 compounds, 0.12% hits; AID 624173; also: potency is read from the fitted curve at half-maximal effect; nearly all actives have a fitted effect of over 50% in size
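Luminescence from Kinase-Glo Plus, added after a 45-minute room-temperature reaction, served as the end-point read-out. The enzyme and substrate were preincubated with compound before ADP (130 uM final) initiated turnover. Concentration-effect curves came from normalized qHTS data.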
Sm TGR block – inhibitors of Schistosoma mansoni thioredoxin glutathione reductase | Q962Y6 | purified TGR, DTNB reduction, TNB absorbance 405 nm | Potency, µM (series often up to 114 µM), for the others: at the highest dose activity change, negative = inhibition, actives largely listed as inhibitors | 360,000 compounds, 3% hits | AID 485364; also: potency is read from the fitted curve at half-maximal effect; nearly all actives have a fitted effect of over 60% in size
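First, TGR (20 nM dispensed) and NADPH were mixed with compound. Second, a 15 min room-temperature incubation followed. Third, further NADPH and then DTNB were added to start the reaction. Finally, TNB absorbance was monitored kinetically.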
RE007 growth inh – less growth of the S. pombe RE007 Vpr strain. Potency, µM (highest dose often 92.2 µM), without a hit: at the highest dose activity change, negative = less growth, actives largely listed as inhibitors. AID 651644. 360,000 compounds, 0.21% hits. S. pombe RE007 Vpr strain, BacTiter-Glo ATP luminescence, 24 h; active = well fitted falling curve with a large enough effect; inconclusive = small, poorly fitted or top-dose-only effect; inactive = no such curve, though single readings can be large or run the other way; also: potency is read from the fitted curve at half-maximal effect; nearly all actives have a fitted effect of over 50% in size
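Fission yeast strain RE007, carrying one chromosomally integrated HIV-1 vpr copy, was seeded at OD 0.01 in PMG+AL medium with 23 nL pinned compound. After 24 h at 30 °C and 99% humidity, viability was read by BacTiter-Glo luminescence.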
FBPA Giardia inh – blocks Giardia fructose-bisphosphate aldolase activity. AID 2451. Potency, µM (doses to about 59.6 µM), inactives show top-dose activity, negative = inhibition, hits mostly inhibitors. purified Giardia FBPA. A8B2U2. 290,000 compounds, 0.71% hits; also: potency is read from the fitted curve at half-maximal effect; nearly all actives have a fitted effect of over 55% in size
Target sequence (A8B2U2 whole entry, looked up): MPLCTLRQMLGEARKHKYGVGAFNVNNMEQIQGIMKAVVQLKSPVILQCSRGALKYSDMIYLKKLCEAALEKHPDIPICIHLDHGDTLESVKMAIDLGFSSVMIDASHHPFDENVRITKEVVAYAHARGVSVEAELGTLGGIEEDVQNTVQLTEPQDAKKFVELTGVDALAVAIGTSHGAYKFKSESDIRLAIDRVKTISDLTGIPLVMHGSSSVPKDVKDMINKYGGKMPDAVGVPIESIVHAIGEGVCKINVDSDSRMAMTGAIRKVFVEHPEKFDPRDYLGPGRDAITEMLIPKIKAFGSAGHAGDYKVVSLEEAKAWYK
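40 nM FBPA preincubated 10 min at RT with compound (up to 57.5 uM final), then substrate plus GAPDH/TPI/NAD/arsenate coupling and diaphorase/resazurin added. Fluorescence read after 20 min at RT, 525/598 nm.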
* hit, by the source's call; ? = inconclusive; · = not tested or not shown; [ ] = dose if it differs, or a comment. Unless noted, calls follow the shape of the dose curve; as a rule, active = well fitted curve in the direction sought with a large enough effect; inconclusive = small, poorly fitted or top-dose-only effect, or another doubt; inactive = no such curve, though single readings can be large; an effect the other way counts as inactive or inconclusive. % is scaled to controls: 0 for no effect and ±100 for the full control effect.

SMILES	FMDV antiviral	HCMV inh	Tb PYK inh	Sm TGR block	RE007 growth inh	FBPA Giardia inh
O=C(Nc1nccs1)c1cccc(N2C(=O)c3cccc4c([N+](=O)[O-])ccc(c34)C2=O)c1	-24%	-40	-5%	-22%	-3%	0%
Cc1ccc(S(=O)(=O)C(NC(=O)c2ccccc2)=C(Cl)Cl)cc1	13µM*	-74*	-8%	·	11%	·
CC(OC(=O)/C=C/c1ccco1)C(=O)NC1CCCCC1C (stereo not given)	?	-10	-1%	45µM*	8%	·
CCCS(=O)(=O)NCc1c(C)ncc2c1CCN(C(=O)c1ccc3[nH]c4c(c3c1)CCCC4)C2	-12%	·	·	·	·	·
COC(C(=O)C(O)C(C)O)C1Cc2cc3cc(OC4CC(OC5CC(O)C(O)C(C)O5)C(O)C(C)O4)c(C)c(O)c3c(O)c2C(=O)C1OC1CC(OC2CC(OC3CC(O)C(OC)C(C)O3)C(O)C(C)O2)C(O)C(C)O1 (stereo not given)	3%	-98*	-9%	·	29%	·
CCN(CCCl)c1cc(CN(C)C)cc(NC(=O)c2ccc(C(=O)Nc3cc(CN(C)C)cc(N(CC)CCCl)c3)cc2)c1	?	-101*	-2%	·	23%	·
O=C1CC(c2c(Cl)cccc2Cl)c2c(ccc3ccccc23)N1 (stereo not given)	0%	-14	-1%	-2%	·	·
CCOC(=O)[C@]12Cc3cc(Cl)ccc3[C@H]1N(C)C(=O)c1cc(OC)ccc12	16µM*	-96*	-16%	·	0%	·
Cn1ncc(Cl)c1C(=O)N1CCN(c2ccc(Cl)c(Cl)c2)CC1	28µM*	1	-4%	-2%	-2%	·
Cn1cnnc1SCC(=O)Nc1ccccc1Sc1ccccc1	10%	-63*	-15%	-4%	-9%	-4%
Cc1ccc(C(=O)NS(=O)(=O)c2ccccc2)cc1	5%	-8	-13%	-1%[57.1 µM]	-14%	11%
O=C(/C=C/c1ccc(-c2ccccc2)o1)c1ccccc1	21%	6	-1%	?	-1%	-25%
CCc1cc(-c2[nH]ncc2-c2nc3ccccc3n2C)c(O)cc1O	-45%	14	0%	12%	3%	-25%
O=C1c2ccc(-c3nc4ccccc4o3)cc2C(=O)N1Cc1cccnc1	·	-25	-11%	·	-5%	·
CC(=C1N=C(c2ccccc2)OC1=O)c1cccs1	·	-36	·	·	·	·
O=C(O)c1cccc(N2C(=O)/C(=C/c3ccc(SCc4ccc(Cl)cc4)o3)SC2=S)c1	-2%	?	?	13µM*	-18%	?
CN(C)CCCN(C(=O)c1ccc(S(=O)(=O)N(C)C)cc1)c1nc2cc3c(cc2s1)OCO3	-4%	-15	-4%	-3%	-13%	0%
Cc1ccc(/C=C/C(=O)Nc2sc3c(c2C#N)CCCC3)o1	-21%	2	-12%	45µM*	1%	1%
Cc1ccc(C2=NCCn3nc4cc(C(F)(F)F)ccc4c32)cc1	23%	37	-2%	-33%	1%	·
O=[N+]([O-])c1ccc(CN2CCCCCC2)cc1	-2%	13	3%	0%	-10%	?
CCN(CC)c1ccc(N=Nc2ccc(S(=O)(=O)N(C)C)cc2)c(S(=O)(=O)NCC[n+]2ccccc2)c1	·	·	1%	·	·	·
CCCOc1ccc(CC2CCC(=O)NC2=O)cc1 (stereo not given)	11µM*	-69*	3%	-24%	29%	4%
N#CC(C#N)=Cc1cn(-c2ncc(C(F)(F)F)cc2Cl)c2ccccc12	-30%	2	-7%	7.1µM*	-6%	-7%
CC(C)c1nc2cccnc2n1C1CCN(C(=O)Cn2cccn2)CC1	-12%	·	·	·	·	·
CN(C)c1oc(-c2ccc(OCc3ccccc3)cc2)nc1C#N	18%	0	-2%	100µM*	6%	-2%
SMILES	FMDV antiviral	HCMV inh	Tb PYK inh	Sm TGR block	RE007 growth inh	FBPA Giardia inh
Cc1nc(-c2ccc3c(c2)OCCCO3)cs1	16%	40	8%	1%	-10%	-3%
CCOc1ccccc1CNS(=O)(=O)c1ccc2[nH]c(=O)ccc2c1	-14%	6	-4%	-2%	·	·
CCc1nc(N)nc(N)c1-c1ccc(Cl)cc1	-9%	-99*	-5%	2%	-2%	-1%
C[C@@H]1Nc2ccc(Cl)cc2S(=O)(=O)N1	-4%	·	·	·	·	-1%
Cn1c(CSCc2ccc(Cl)c(Cl)c2)n[nH]c1=S	?	-67*	?	-14%	2%	-18%
COc1ccc(-n2c(COc3ccc(C)cc3)n[nH]c2=S)cc1	-2%	-18	?	0%	4%	?
Cc1ccccc1NC(=S)NC(=O)/C=C/c1ccco1	-10%	-16	-14%	6.3µM*	-17%	-29%
CCC(Sc1nc2cc(OC)c(OC)cc2c(=O)n1Cc1ccc(Cl)cc1)C(=O)NCCOC (stereo not given)	-11%	-8	-1%	3%	·	·
CCc1nn(CC(=O)NCCCN(CC(C)C)CC(C)C)c(=O)c2cc3sc(C)cc3n12	-2%	3	1%	0%	·	·
CSc1ncccc1C(=O)OCC(=O)N1CC2(C)CC1CC(C)(C)C2 (stereo not given)	-21%	?	-6%	·	4%	·
COc1ccccc1Oc1cc(C#N)c(C#N)cc1-n1nnc2ccccc21	?	-92*	3%	-3%	-17%	-5%
CCOc1ccc(NC(=S)Nc2ccc(OCc3ccccc3)cc2)cc1	5%	25	-1%	-4%	-11%	1%
COc1ccc(N2CCN(C(=O)c3ccc4c(=O)n(CCc5ccc(OC)c(OC)c5)c(=O)[nH]c4c3)CC2)cc1	28µM*	-37	1%	-11%	0%	10%
O=C(C[n+]1cccc(Br)c1)c1ccc(-c2ccccc2)cc1	5%	-74*	-1%	-17%	-12%	-8%
O=c1c(N2CCc3ccccc3C2)csc2ccc(Cl)cc12	29%	0	-1%	-7%	·	·
Cc1ccc2c(=O)cc(C(=O)Nc3ccc(S(=O)(=O)N(C)c4ccccc4)cc3)oc2c1C	-12%	20	2%	-8%	·	·
CC[N+](C)(CC)CCC/C(=N/O)C(O)(c1ccccc1)c1ccccc1	7%	-65*	-4%	0%	-11%	1%
O=C(CN1C(=O)COc2ccc(S(=O)(=O)N3CCCC3)cc21)Nc1cccc(F)c1	0%	-5	9%	3%	-3%	4%
O=c1c2ccccc2cnn1Cc1n[nH]c(=S)n1-c1cc(Cl)cc(Cl)c1	-17%	-10	6.3µM*	-20%	2%	16%
Cc1oc2ccc(O)c(CN(C)Cc3ccccc3)c2c1C(=O)Nc1cccc(Cl)c1C	?	-66*	-5%	-15%	·	·

Assay outcomes as filed in PubChem BioAssay.
